Screening results: PubChem, National Center for Advancing Translational Sciences (NCATS)
Sm TGR inh = qHTS Assay for the Inhibitors of Schistosoma Mansoni Peroxiredoxins | Schistosoma mansoni thioredoxin glutathione reductase (TGR), Q962Y6 | AID 485364, 2010 | 360,000 tested, 3% active | purified TGR, DTNB reduction, TNB absorbance 405 nm | Potency, µM (titrated, usually from 114 µM), without a hit: at the highest dose activity change, negative = inhibition, most hits filed as inhibitors; active = well fitted inhibition curve with a large enough effect; inconclusive = small, poorly fitted or top-dose-only effect; inactive = no such curve, though single readings can be large or run the other way; note: potency is the fitted concentration of half-maximal effect; % is set by controls: 0 for no effect and ±100 for the full control effect; nearly all actives have a fitted effect of over 60% in size
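TGR 20 nM + NADPH 100 uM (dispensed conc.), cpd preinc 15 min RT; start with NADPH (500 uM addition) then DTNB (15 mM addition). Kinetic TNB absorbance, 405 nm filter. Four-parameter Hill fit across titration.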
Cycloheximide cs = Cycloheximide Counterscreen for Small Molecule Inhibitors of Shiga Toxin; max response, %; 300,000 tested, 12% active; AID 2314, 2010; cell reporter, cycloheximide protein synthesis inhibition counterscreen; in the data active = max response mostly above about 13%, no sharp cut-off; inactive = mostly below about 14%; note: read at 38.3 µM for the half of the compounds with a filed dose; 0% is about no effect
Shiga inhibitor = A qHTS for Small Molecule Inhibitors of Shiga Toxin; Vero cells, Shiga toxin protein synthesis inhibition reporter; inhibition, % at 38.7 µM; 290,000 tested, 9.2% active; in the data active = inhibition mostly above about 28%, no sharp cut-off; inactive = mostly below about 43%; note: 0% is about no effect
FMDV antiviral = High Throughput Screening for Foot and Mouth Disease Virus Antivirals | FMDV antiviral cell-based qHTS | Potency, µM (top dose mostly 57.9 µM), inactives show top-dose activity change, negative = inhibition, most hits filed as inhibitors | 410,000 tested, 1.2% active; calls by dose curve; tested in HEK293T cells; note: read-out not given here; potency is the fitted concentration of half-maximal effect; % is set by controls: 0 for no effect and ±100 for the full control effect; nearly all actives have a fitted effect of over 45% in size
An asterisk follows results filed as active; ? = inconclusive; nt = no result shown; [ ] = another dose, or the depositor's remark. This is a sample that favours compounds with a hit; in the whole collection about 12% have one here.

SMILES | Sm TGR inh | Cycloheximide cs | Shiga inhibitor | FMDV antiviral
CCCc1cc(C(=O)Nc2nccs2)cs1 | -32% | 57* | 60* | 9%
O=C1CN(C(=O)c2cc3ccccc3o2)c2ccccc2N1 | 0% | 18* | 42* | 72%
C=CCSc1nnc(-c2ccccc2N=Cc2c(C)[nH]n(-c3ccccc3)c2=O)c(=O)[nH]1 | -6% | 23* | 56 | 0%
CCC(=O)N1CCc2cc(Br)cc(S(=O)(=O)CCC(=O)N3CCN(c4cc(C)ccc4C)CC3)c21 | 0% | nt | nt | -3%
CN1CCN(C(=O)c2cc3ccccc3oc2=O)CC1 | 15% | 13* | -6 | 4%
CCOc1ccccc1NC1=CC(=O)CC(c2ccccc2)C1 (stereo not given) | -1% | -5 | -18 | 0%
CC(Cl)C(=O)Nc1cc(C(C)(C)C)nn1-c1ccccc1 (stereo not given) | -4% | -4 | -4 | 10%
CCc1c(C(=O)NNC(=O)Nc2ccc3c(c2)OCO3)csc1C | -12% | 38* | 20 | 36%
O=C(NC(=S)Nc1ccc(CN2CCOCC2)cc1)c1ccc([N+](=O)[O-])cc1Cl | -25% | 26* | 33 | -22%
COc1ccc(OCC(=O)Nc2nnc(S(=O)(=O)N3CCc4ccccc43)s2)cc1 | 7% | nt | nt | -13%
COC(=O)C1=C(C)N(Cc2ccc3c(c2)OCO3)C(=O)C1 | nt | -6 | -9 | 7%
COC(=O)c1ccc(CSc2ccc3nnc(-c4ccc(F)cc4)n3n2)o1 | -22% | -6 | -9 | ?
CCC(C)C(NC(=O)OC(C)(C)C)C(=O)NC1COC2CC(n3ccc(NC(C)=O)nc3=O)OC12 (stereo not given) | nt | -7 | -5 | nt
COc1cccc(-c2c(NC(=O)c3ccco3)n(-c3ccc(C)cc3)nc(C)c2=O)c1 | 79µM* | -8 | -10 | 20%
COc1cc(OC)cc(-c2nnc(SCC(=O)N3CCC(C)CC3)o2)c1 | 2% | nt | nt | ?
CC(C)CC(=O)n1nc(-c2ccco2)nc1NCc1ccc(Cl)cc1 | -1% | nt | nt | 28%
O=C(c1ccccc1)N1CCN(C(=O)c2cc3ccccc3oc2=O)CC1 | 17% | -9 | 4 | 7%
COc1ccc(CC(=O)Nc2nc(-c3cccnc3)cs2)cc1 | -2% | -4 | -10 | -20%
O=C(NCc1cccnc1)Nc1ccc(Cl)c(Cl)c1 | -8% | 26* | 59* | 72%
Cc1ccc2cc(C#N)c(N3CCCN(C(=O)C4CCCO4)CC3)nc2c1C (stereo not given) | -4%[11.4 µM] | -5 | -11 | -20%
Cc1cc(OCc2cc(C(=O)N(C)CC3CCOCC3)no2)cc(C)c1Cl | -20% | 35* | 46* | -13%
CCOC(=O)c1ccc(NC(=O)c2ccc(CN3CCOCC3)cc2)cc1 | 0% | 8 | 0 | 25µM*
O=C(COC(=O)C1CC(=O)N(Cc2ccco2)C1)c1ccc(OC(=O)c2ccco2)cc1 (stereo not given) | 11µM* | 10* | 26 | 24%
COc1cccc2nc(-c3cccs3)nc(NN3C(=O)C=C(C)C3=O)c12 | nt | 26 | 32 | nt
C=CC[C@@H](CC(=O)N[C@H](CO)Cc1ccccc1)C(=O)N[C@@H](COC(=O)[C@H](CC=C)CC(=O)OC(C)(C)C)Cc1ccccc1 | nt | nt | nt | -25%
SMILES | Sm TGR inh | Cycloheximide cs | Shiga inhibitor | FMDV antiviral
COCCn1c(SCC(=O)N2CCCc3ccccc32)nc2ccccc2c1=O | -1% | -2 | -14 | -4%
COc1ccc2nc3sc(C(=O)NCCCN4CCc5ccccc5C4)cc3cc2c1 | -8% | 28* | 38 | -10%
COC(=O)c1ccccc1S(=O)(=O)N1CCn2cccc2C1C (stereo not given) | ? | 5 | -8 | -8%
Cc1nc(CCNC(=O)CC2C(=O)NCCN2Cc2ccoc2)nc2c1CCCC2 (stereo not given) | 28µM* | -1 | -1 | -15%
O=S(=O)(c1ccccc1Br)N(Cc1ccccc1)Cc1ccco1 | nt | 8 | 12 | nt
Cc1occc1C(=O)Nc1ccccc1 | nt | 28* | 33* | nt
COc1ccc(CNC(=O)Cn2ncn3cccc3c2=O)cc1 | -5% | 26* | 30 | nt
Cc1ccccc1-n1c(C)cc(/C=C(\C#N)C(=O)NCC2CCCO2)c1C (stereo not given) | -15% | 65* | 123* | 36%
S=C(NCCc1ccccn1)Nc1ccccc1 | 2% | 22* | 34* | 82%
CC(C)(C)C(=O)Cn1ncc(Cl)c(Cl)c1=O | 40µM* | -14 | -31 | ?
Cc1ccc(-c2nnc(NC(=O)c3ccco3)s2)cc1 | 4% | 28* | 96* | 0%
COc1cccc(CN(C)C(=O)c2cc(COc3c(F)cccc3F)on2)c1 | 5% | 22* | 5 | 14%
CCc1nnc(NC(=O)c2ccc3c(c2)C(=O)N(C(C)(C)C)C3=O)s1 | ? | 17* | 38 | 43%
O=C(CN1CCCC1)Nc1nc(-c2ccc3c(c2)CCN3C(=O)c2ccccc2F)cs1 | -8% | 20* | 31 | 3%
Nc1cc(=O)nc(SCC(=O)Nc2ccc(F)cc2)n1-c1ccc(Cl)cc1 | 6% | nt | nt | -18%
COc1cccc(-c2nc3cc4c(cc3cc2CN(C(=O)c2cccs2)C2CC2)CCC4)c1OC | nt | nt | nt | 32µM*
COc1ccc(Nc2cc(C)c3cc([N+](=O)[O-])ccc3n2)cc1 | 4% | 11* | 21 | -3%
COc1ccc(OC)c(CCNC(=O)CCc2cn(Cc3cc(C)ccc3C)c3ccccc23)c1 | 2% | nt | nt | -10%
CC1CCN(C(=O)CN2CCSc3ccccc32)CC1 | 3% | nt | nt | -16%
O=C(CN1CCc2ccccc21)Nc1ccc2c(c1)OCCCO2 | 3% | nt | nt | 84%
Cc1ccc(C(=O)NCCc2nnc3n2CCN(C(=O)c2ccnc(Cl)c2)CC3)cc1 | nt | nt | nt | 1%
CN1CCN(C(=O)Nc2cccc(Cl)c2)c2cccnc21 | 3% | nt | nt | -2%
Cc1ccc(Cl)cc1N1CCN(C(=O)c2ccc3c(c2)N(Cc2ccc(F)cc2)CCS3)CC1 | 1% | nt | nt | -22%
COc1ccc(N2CCN(C(=O)c3cccc(NC(=O)c4nsc5ccccc45)c3)CC2)cc1 | -2% | nt | nt | 6%
CCCCC(=O)Nc1ccc(F)c(Cl)c1 | -2% | 16* | 29 | 32%
COc1cccc2cc(C(=O)c3ccccc3)oc12 | 7% | 68* | 166* | 21%
